Experimental findings from ChEMBL document CHEMBL1156829 are described below.

Values joined by “and” are separate entries in the source; they are usually repeats but may differ in a detail not shown here. Equal entries are not always repeated. Over roughly 5,400 compounds, “IFI” has its median near 2; the highest 2% begin near 22. The full list was thinned out, with the highest values kept by preference.

This experiment can be described thus: NOVARTIS: Inhibition Frequency Index (IFI) - the number of HTS assays where a compound showed > 50% inhibition/induction, expressed as a percentage of the number of assays in which the compound was tested. The format is functional.
`Cn1c(=O)c(Cl)c2c3c(c(Cl)ccc31)C(=O)c1ccccc1-2`: the IFI stood at 3.03%. In the case of `CCCCCC[P+](N(CCC)CCC)(N(CCC)CCC)N(CCC)CCC` it was 29.1%; in that of `O=C(CN(CCN1CCOCC1)S(=O)(=O)c1ccccn1)N1CCN(C(c2ccccc2)c2ccccc2)CC1`, 0%. In turn, `OC1=C2C(=Nc3ccccc3SC2c2ccccc2)c2ccccc21` (stereo not given) gave an IFI of 2.25%. On to `CCc1ccc(-n2c(C(CC)N(CCC(C)C)C(=O)Nc3ccc(Cl)c(Cl)c3)nc3ccccc3c2=O)cc1` (stereo not given), for which the IFI is 6.67%. With `O=S(=O)(NC1CCCC1)c1cccc2nonc12`, the IFI was 0%.

Consider `CC(C)(C)NC(=O)C(c1ccc(F)cc1)N(CCCN1CCOCC1)C(=O)c1ccc(-c2ccccc2)[nH]1` (stereo not given), for which the IFI came to 3.16%. On to `O=C(C1=C(O)C(=O)N(CCCn2ccnc2)C1c1ccccc1[N+](=O)[O-])c1ccccc1` (stereo not given), for which the IFI was determined as 0%. In the case of `CC(=O)N(C)C1=C(N2CCCC2)C(=O)c2ccccc2C1=O` it was 0%; in that of `COc1ccc(CCNc2nc(NCCC3CCCN3C)ncc2C(=O)NCc2ccccc2)cc1OC` (stereo not given), 1.92%. In turn, `Cc1ccc(-c2cc(-c3cc(Cl)ccc3O)on2)cc1` yielded an IFI of 0%. `CC(=O)N(C1=C(N2CCOCC2)C(=O)c2ccccc2C1=O)c1ccc(F)cc1` displayed an IFI of 24.7%. Take `COc1ccc([N+](=O)[O-])cc1NC(=O)C(C)Nc1ccc(N(C)C)cc1` (stereo not given): the IFI is 6.25%.

`N#Cc1c(-c2ccccc2)cc(N2CCN(Cc3ccc(Cl)cc3)CC2)n2c1nc1ccccc12`: the IFI amounted to 7.5%. Consider `COc1ccc2cc(CNCCc3cccc(Cl)c3)c(N3CCC(=O)N(CCN(C)C)CC3)nc2c1`, for which the IFI turned out to be 9.73%. On to `CC1(C)C2CCC(C2)C1(C)NC(=S)NN=Cc1ccccn1` (stereo not given), for which the IFI is 26%. The compound `CC(=O)N(C)C1=C(N2CCOCC2)C(=O)c2ccccc2C1=O` registered an IFI of 22.1%. The result for `O=S(=O)(Nc1cc(Sc2nc[nH]n2)c(O)c2ccccc12)c1ccc(F)cc1` reads 23.1%.

Consider `COc1ccc(OC)c(NC(=O)c2cnn3c(C(F)(F)F)cc(-c4ccc(OC)c(OC)c4)nc23)c1`, for which the IFI is 2.38%. In the case of `OCCCNc1cc(-c2ccnc(Nc3cccc(Cl)c3)n2)ccn1` it was 30.8%; in that of `CCCC[n+]1c(C=C2C=Cc3ccccc3N2CC)sc2ccccc21`, 11.1%; in that of `CN(C)c1ccc(/C=C/C(=O)NC(=O)c2ccccc2O)cc1`, 10.6%. The result for `Cc1ccc2nc(-c3ccc(O)cc3)oc2c1` reads 7.14%. In the case of `COc1ccc(S(=O)(=O)N=C2C=C(Nc3ccccc3)C(=O)c3ccccc32)cc1` it was 0%. The compound `CC1=C(C=CC(C)C=NNC(=O)c2ccncc2)C(C)(C)CCC1` (stereo not given) displayed an IFI of 0%. In the case of `CCn1c2ccccc2[n+]2c(C)cc(C)nc12` it was 7.14%; in that of `CCN1C(=Cc2sc3ccc(OC)cc3[n+]2CC)C=Cc2ccccc21`, 25%; in that of `COc1ccc(C2Nc3ccc4ccccc4c3C3=C2C(=O)CC(C)(C)C3)cc1Br` (stereo not given), 0%.

`COc1cccc2cc(-c3nc(-c4ccccc4)cs3)c(=O)oc12`: the IFI stood at 6.45%. `C=CC1(C)CC23CC(C(OC(=O)c4ccccc4)c4ccnc5ccccc45)N2CCC13` (stereo not given) yielded an IFI of 3.64%.

Compound `CN(C)CCNc1ncc(C(=O)NCc2ccccc2)c(NCCc2ccccc2)n1` yielded an IFI of 1.92%. In the case of `COc1cc(C(=O)NCCc2ccccn2)ccc1OC1CCN(CC(c2ccccc2)c2ccccc2)CC1` it was 1.37%; in that of `CCOc1cc(-c2nnc3[nH]c(=O)n(C)c(=O)c3n2)ccc1OC(C)C`, 4.44%; in that of `CCOc1cc(-c2nc3c(=O)n(C)c(=O)nc-3n(C)n2)ccc1OC(C)C`, 30.8%. As to `CCOc1ccc(-c2noc(-c3ccncc3)n2)cc1OCC`, the IFI was found to be 0%. In the case of `O=C(Nc1ccc(NC(=O)c2ccco2)cc1Cl)c1ccccc1` it was 0%; in that of `CN(C)c1oc(-c2ccc(Cl)cc2Cl)nc1[P+](c1ccccc1)(c1ccccc1)c1ccccc1`, 20.4%; in that of `Clc1ccccc1-c1nc([P+](c2ccccc2)(c2ccccc2)c2ccccc2)c(N2CCOCC2)o1`, 25.9%.

Consider `Cc1nc([P+](c2ccccc2)(c2ccccc2)c2ccccc2)c(N2CCCCC2)o1`, for which the IFI amounted to 9.09%. As for `O=C(Nc1cc(C(F)(F)F)cc(C(F)(F)F)c1)Nc1ccc2nnsc2c1`, the IFI stood at 12.8%.

In turn, `C=CCSC1=NC2(CC(c3ccccc3)c3cc(Cl)c(O)cc3O2)CC(C)(C)N1` (stereo not given) had an IFI of 0%. The result for `O=C(c1cccc([N+](=O)[O-])c1)c1ccc(Cl)c(Cl)c1` reads 0%. With `Nc1ccc(-c2nc3cc(Cc4ccc5[nH]c(-c6ccc(N)cc6)nc5c4)ccc3[nH]2)cc1`, the IFI worked out at 10.3%. On to `COc1ccc(-c2nc3cc(Cc4ccc5[nH]c(-c6ccc(OC)cc6)nc5c4)ccc3[nH]2)cc1`, for which the IFI worked out at 25.7%. For the compound `Nc1ccc(-c2nc3cc(-c4ccc5[nH]c(-c6ccc(N)cc6)nc5c4)ccc3[nH]2)cc1`, the IFI came to 27.3%. Compound `Brc1ccc(C=Nc2ccc(-c3nc4cc(-c5ccc6[nH]c(-c7ccc(N=Cc8ccc(Br)cc8)cc7)nc6c5)ccc4[nH]3)cc2)cc1` came in with an IFI of 23.1%.

As for `Nc1ccc(-c2nc3cc(Oc4ccc5[nH]c(-c6ccc(N)cc6)nc5c4)ccc3[nH]2)cc1`, the IFI was 15.4%. The result for `Brc1ccc(C=NNc2nc3ccccc3[nH]2)cc1` reads 9.02%; that for `Nc1ccc(-c2nc3cc(Oc4ccc(Oc5ccc6[nH]c(-c7ccc(N)cc7)nc6c5)cc4)ccc3[nH]2)cc1`, 5.8%.

`c1cncc(-c2nc3cc(-c4ccc5[nH]c(-c6cccnc6)nc5c4)ccc3[nH]2)c1` yielded an IFI of 5.56%. The result for `COc1ccc(C(=O)Nc2ccc(-c3nc4ccc(NC(=O)c5ccc(OC)cc5)cc4[nH]3)cc2)cc1` reads 12.8%.

Consider `N=c1c2ccccc2nnn1-c1ccc(C(F)(F)F)cc1`, for which the IFI came to 2.53%. The result for `COC(=O)c1sc2nc(CN3CCC(C)CC3)ccc2c1NC(=O)c1ccc(C)s1` reads 1.74%; that for `CCOc1ccccc1-n1c(SCC(=O)c2ccc(Cl)cc2)nc2[nH]ncc2c1=O`, 1.16%; that for `CC(=O)NC(CO)C(O)c1ccc([N+](=O)[O-])cc1` (stereo not given), 0%. As for `COc1ccc(S(=O)(=O)N(C)CCCNc2ccnc3cc(Cl)ccc23)cc1`, the IFI is 10.2%. Compound `CC(c1nc2ccccc2c(=O)n1C)N1CCN(C(=O)C(C)(C)C)CC1` (stereo not given) gave an IFI of 0%.

Compound `O=C(Nc1cccc(Cl)c1)c1cc2ccccc2cc1O` returned an IFI of 9.62%. The compound `N#Cc1ccc(NC(=O)c2cc(Cl)ccc2O)cc1` displayed an IFI of 24.7%.

Consider `O=C(Nc1c2ccccc2nc2ccccc12)c1cc(Cl)ccc1O`, for which the IFI is 3.03%.

In turn, `CCCN(C(=O)Nc1c(C(C)C)cccc1C(C)C)C(CC)c1nc2ccccc2c(=O)n1-c1cccc(C)c1` (stereo not given) yielded an IFI of 0.943%. Compound `CCOC(=O)N1CCN(C(=O)C(=O)NNC(=O)COc2ccc(Cl)cc2Br)CC1` came in with an IFI of 0%.

`OC1(c2ccc(Br)cc2)CCN(C2CCN(Cc3ccccc3)CC2)CC1` gave an IFI of 1.57%. Turning to `COCC(=O)NCc1ccc(OC2CCN(CC(c3ccccc3)c3ccccc3)CC2)cc1`, the IFI amounted to 1.41%. The result for `O=C(Nc1cccc(Oc2ccccc2)c1)NC(CN1CCCC1)c1ccccc1` (stereo not given) reads 7.04%; that for `CCCCCCC1CCC(O)(C(C)(O)C(=O)NC2C(=O)N3NCCCC3C(=O)N(O)C(COC)C(=O)NCC(=O)N3NCCCC3C(=O)N(O)C(C)C(=O)OC2C)OC1C` (stereo not given), 39.3%. Consider `CC[C@H](C)C[C@H]1CC[C@](O)([C@](C)(O)C(=O)N[C@@H]2C(=O)N3NCCC[C@@H]3C(=O)N(O)[C@@H](C)C(=O)NCC(=O)N3NCCC[C@H]3C(=O)N(O)[C@H](C)C(=O)O[C@H]2C(C)C)O[C@@H]1C`, for which the IFI was 34.4%.

`COc1ccc(CN2CCOc3ccc(C(C)(O)CN(C)C)cc3C2)cc1C` (stereo not given): the IFI was determined as 0%. With `CCOC(=O)c1c(C)n(-c2ccccc2)c2ccc(O)cc12`, the IFI was 2.54%. The result for `CCN1CCN(c2c(C(=O)c3ccccc3)cnc3cc(OC)c(OC)cc23)CC1` reads 2.22%; that for `CCCCc1c(C)nc2c(OC)cccc2c1O`, 0%; that for `CCCCN(C)Cc1cc(-c2cccc(OC)n2)ccc1O`, 3.42%.

In the case of `Oc1c2c(nc3cc(-c4ccccc4)nn13)CCCC2`, the IFI turned out to be 7.14%. The result for `CC(C)CNCc1cc(-c2ccc(F)cc2)ccc1O` reads 0.98%; that for `CC(=O)Nc1c(NCc2ccccc2)c2ccccc2sc1=O`, 2.17%. `Cc1ccc(Nc2nc3c(N)nnc(N)c3nc2Nc2ccc(C)cc2)cc1` registered an IFI of 2.98%.

For `O=C(NC(=C(Cl)Cl)[P+](c1ccccc1)(c1ccccc1)c1ccccc1)c1ccc(F)cc1`, the IFI amounted to 27.3%. `O=C(NN=CC(Br)=Cc1ccccc1)c1ccc(F)cc1` had an IFI of 0%. In the case of `CCS/C(Cl)=C(/NC(=O)c1ccccc1)[P+](c1ccccc1)(c1ccccc1)c1ccccc1` it was 3.57%; in that of `COc1ccc(/C=C(/C#N)C(=O)Nc2cccc3ccccc23)cc1`, 0%. In the case of `COc1cc(NC(C)CCCN(Cc2ccc(Cl)cc2)C(=O)Nc2cccc(C(F)(F)F)c2)c2ncccc2c1` (stereo not given) it was 2.7%; in that of `Cc1ccccc1C[n+]1cc(-c2ccc(Cl)cc2)n2c1CCC2`, 7.14%; in that of `CCCCNC1=CC(=O)C(=O)c2ccccc21`, 15.4%. `CCSC1=CC(=O)c2ccccc2C1=O` registered an IFI of 24.3%. For the compound `Cc1c(C(=O)NCCN2CCCC2)cnn1-c1ncc2c(n1)-c1ccccc1SC2`, the IFI is 2.59%. As to `COCCOC(=O)C1=C(C)NC2=C(C(=O)CC(c3ccc(OC)c(OC)c3)C2)C1c1ccccc1Cl` (stereo not given), the IFI was found to be 2.33%. As for `CC(C)NC(=O)c1ccc2c(c1)N=C(c1ccccc1)N(C1CC1)C2`, the IFI was 2.47%. The result for `Cc1ccccc1C=NNc1nc2ccccc2[nH]1` reads 0%; that for `CCN1/C(=C/c2cccc[n+]2C)C=Cc2ccccc21`, 8.33%; that for `CC[n+]1c(/C=C2\Sc3oc4ccccc4c3N2C)ccc2cc(C)ccc21`, 26.1%.

Regarding `CCN1/C(=C/c2ccc3ccccc3[n+]2CC)Sc2c1ccc1ccccc21`, the IFI was 24.1% and 14.3%. The result for `CCN1/C(=C/c2[se]c3ccccc3[n+]2CC)C=Cc2cc(OC)ccc21` reads 19.6%; that for `CCN1/C(=C/c2ccc3ccccc3[n+]2CC)C=Cc2ccccc21`, 22.7%.

In turn, `CC[n+]1c(/C=C2\Sc3ccccc3N2CCO)ccc2cc(C)ccc21` returned an IFI of 6.35%. Turning to `CCN1/C(=C/c2ccc3ccccc3[n+]2CC)Sc2sc3ccccc3c21`, the IFI was 18.3%.

`CCN1/C(=C/c2ccc3ccccc3[n+]2CC)Sc2cc(NC(C)=O)ccc21` had an IFI of 8.33%. As for `CCN1C(=Cc2ccc3ccccc3[n+]2CC)C=Cc2sc3ccccc3c21`, the IFI was found to be 31.4%. Turning to `CC[n+]1c(/C=C2\Sc3ccc(OC)cc3N2C)ccc2cc(C)ccc21`, the IFI amounted to 14.3%.

The compound `CC[n+]1c(/C=C2\Sc3ccc(C)cc3N2CCO)ccc2ccccc21` displayed an IFI of 15.4%.

In the case of `CC[n+]1c(/C=C2\Sc3cc(C)ccc3N2CCO)ccc2ccccc21`, the IFI came out at 15.4%.
